Source: PubChem
Myeloid diff MLP = promotes myeloid progenitor differentiation; AID 624256; calls only at 10 µM; ER-HoxA9 myeloid progenitors, lysozyme-GFP differentiation, flow cytometry; actives 1% (n = 360,000);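 active = normalized GFP-positive differentiation at or above the plate's own cutoff, the solvent-only control mean plus 3 SD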;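 note: cells exposed to compound for four days before flow analysis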
MEP2-GFP yeast = yeast TOR pathway MEP2-GFP modulation. actives 0.51% (n = 330,000). GFP response vs DMSO, % at 10 µM. S. cerevisiae MEP2-GFP strain, flow cytometry GFP, 3 h; 100% = DMSO control level. AID 2016;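 active = GFP response versus DMSO above a set limit, roughly screen mean plus 3 SD, cut at about 180% in these data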;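 note: median GFP fluorescence of the barcode-gated MEP2-GFP cells per well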
RPL19A TOR yeast = modulators of TOR pathway RPL19A-GFP in S. cerevisiae | S. cerevisiae RPL19A-GFP strain, flow cytometry, 3 h; active compounds read low | percent response vs DMSO, % at 10 µM | actives 0.3% (n = 330,000) | AID 2025;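 active = percent response vs DMSO below 50%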;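 note: median channel GFP fluorescence of the barcoded RPL19A-GFP strain; lower means less RPL19A-GFP as with rapamycin TOR inhibition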
CIT2 TOR yeast = modulators of TOR pathway CIT2-GFP in S. cerevisiae; GFP response vs DMSO, % at 10 µM; actives 0.065% (n = 320,000); S. cerevisiae CIT2-GFP strain, flow cytometry, 3 h; 100 means same as DMSO wells;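 active = GFP response relative to DMSO above a set limit, near the screen mean plus 3 SD, cut at about 150% in these data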;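 note: ratio of well median GFP fluorescence to mean of DMSO wells on the plate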
LAP4-GFP MLPCN = modulators of TOR pathway LAP4-GFP in S. cerevisiae | GFP response vs DMSO, % at 10 µM | AID 2023 | actives 0.34% (n = 320,000) | S. cerevisiae LAP4-GFP multiplex, flow cytometry GFP, 3 h; median GFP as percent of DMSO wells;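 active = GFP response vs DMSO above a set limit, about the screen mean plus 3 SD, cut at about 150% in these data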
AGP1 TOR yeast = yeast TOR pathway AGP1-GFP modulation; S. cerevisiae AGP1-GFP multiplex flow cytometry, 3 h; GFP as percent of DMSO wells; GFP response vs DMSO, % at 10 µM; actives 0.02% (n = 320,000); AID 2066;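 active = GFP response relative to DMSO above a set limit, near screen average plus 3 SD, cut at about 150% in these data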;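 note: median GFP channel fluorescence of the gated AGP1 strain per well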
Myeloid diff = promotes myeloid progenitor differentiation | actives 2% (n = 2,300) | calls only | shares compounds with Myeloid diff MLP | AID 651706 | ER-HoxA9 myeloid progenitors, GFP/Mac1 double-positive flow;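 active = share of green or green-and-red cells above 9 and 9% in run 1 or 4 and 3% in run 2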
GFP autofluor = counter-screen for myeloid differentiation promoters: compound fluorescence. shares compounds with Myeloid diff MLP. ER-HoxA9 myeloid progenitors, no estrogen, GFP autofluorescence flow cytometry; vehicle wells 0%, positive control 100%. fluorescence response, % (no concentration beside the values). actives 7.4% (n = 2,300);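 active = over 5% cells positive for green fluorescent reporter, or over 2% positive for both it and APC stain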
Of the large screens only hits and unclear results are named; the others gave an inactive call (follow-up assays come after a bar, where shown). This is a sample that favours compounds with a hit; in the whole collection about 1.8% have one here.

COc1ccc(NC(=O)N2CCN(CCC#N)CC2)cc1	none | Myeloid diff inactive | GFP autofluor inactive
COc1cc(OC)c2c(-c3ccccc3)cc(=O)oc2c1C(CCN1CCCC(C)C1)c1ccc2c(c1)OCO2 (stereo unspecified)	none | Myeloid diff inactive | GFP autofluor inactive
CCC(=O)NC(c1ccco1)c1cc(Cl)c2ccccc2c1O (stereo unspecified)	none
CCCCCCCCNC(=S)NCCN1CCCCC1	none (no result: MEP2-GFP yeast, RPL19A TOR yeast, CIT2 TOR yeast, LAP4-GFP MLPCN, AGP1 TOR yeast) | Myeloid diff inactive | GFP autofluor inactive
COc1ccccc1-c1nn(-c2ccccc2)cc1C(=O)N1CCN(C(=O)c2ccco2)CC1	none | Myeloid diff inactive | GFP autofluor inactive
CCOC(=O)c1sc2nc3c(SCCC#N)cc(C(=O)c4cc(F)ccc4O)cn3c(=O)c2c1C	Myeloid diff MLP active | Myeloid diff inactive | GFP autofluor inactive
CC(C)CNC(=O)C(=O)NNC(=O)C1CCCCC1	none
O=C(O)CN(c1ccccc1)S(=O)(=O)c1cc(C(F)(F)F)cc(C(F)(F)F)c1	none
CC(=O)c1cccc(N(CC(=O)Nc2ccc(F)cc2)S(C)(=O)=O)c1	none
C=CCNC(=S)/N=c1/ccccn1CC	none | Myeloid diff inactive | GFP autofluor inactive
COCCCNCCOc1ccccc1-c1ccccc1	none
COc1cccc(Oc2cnc(N)nc2-c2ccc(OC)cc2O)c1	none
O=C(/C=C\c1ccc2c(c1)OCO2)Nc1c2c(nn1-c1ccc(Cl)cc1)CSC2	none | Myeloid diff inactive | GFP autofluor inactive
O=C(Nc1cnc2ccccc2c1)N1CCOCC1	none | Myeloid diff inactive | GFP autofluor inactive
COCCN(C(=O)CSc1nc2ccccc2s1)c1c(N)n(Cc2ccccc2)c(=O)[nH]c1=O	Myeloid diff MLP active (no result: MEP2-GFP yeast, RPL19A TOR yeast, CIT2 TOR yeast, LAP4-GFP MLPCN, AGP1 TOR yeast) | Myeloid diff inactive | GFP autofluor inactive
COc1ccc2c(c1)[C@H]1[C@H](CO2)[C@H](c2ccccc2)[C@]2(C)C(=O)Nc3ccc(C)cc3C(=O)N12	none
COc1ccc(CNCc2cc(Cl)ccc2O)cc1	none | Myeloid diff inactive | GFP autofluor inactive
CN(Cc1ccc(Cl)c(Cl)c1)C(=O)C1=CC=CN2CCS(=O)(=O)N=C12	Myeloid diff MLP active | Myeloid diff active | GFP autofluor inactive
CC(C)OC(=O)CSc1nnc(Cc2ccccc2)n1C	Myeloid diff MLP active (no result: RPL19A TOR yeast) | Myeloid diff inactive | GFP autofluor inactive
COc1ccc2c(c1)C(=O)N1[C@H]3c4cc(C)ccc4OC[C@@H]3[C@H](c3ccccc3)[C@]1(C)C(=O)N2	Myeloid diff MLP active (no result: MEP2-GFP yeast, RPL19A TOR yeast, CIT2 TOR yeast, LAP4-GFP MLPCN, AGP1 TOR yeast) | Myeloid diff inactive | GFP autofluor inactive
CC1=Nc2cc(C(=O)NCC3CCCO3)ccc2Sc2ccc(Br)cc21 (stereo unspecified)	none | Myeloid diff inactive | GFP autofluor inactive
CCN(CC)C(=O)C1=C(C)N(Cc2ccc(C(C)(C)C)cc2)C(=O)C(CC(=O)NCCCN(C)C)C1 (stereo unspecified)	none (no result: MEP2-GFP yeast, RPL19A TOR yeast, CIT2 TOR yeast, LAP4-GFP MLPCN, AGP1 TOR yeast) | Myeloid diff inactive | GFP autofluor inactive
NNC(=O)c1[nH]c2ccc(Cl)cc2c1-c1ccccc1	none | Myeloid diff inactive | GFP autofluor inactive
COc1cccc(NS(=O)(=O)NC(=O)c2c(C)[nH]c3ccccc23)c1	none
Cc1ccc(C)c2[nH]c(=O)c(C(c3nnnn3C(C)(C)C)N3CC=C(c4ccc(F)cc4)CC3)cc12 (stereo unspecified)	Myeloid diff MLP active (no result: MEP2-GFP yeast, RPL19A TOR yeast, CIT2 TOR yeast, LAP4-GFP MLPCN, AGP1 TOR yeast) | Myeloid diff inactive | GFP autofluor inactive
Cc1c(Cl)cccc1N=Cc1ccc([N+](=O)[O-])s1	none (no result: AGP1 TOR yeast) | Myeloid diff inactive | GFP autofluor inactive
CC(C)C1O/C(=N/C(=O)Nc2ccc(Cl)c(Cl)c2)NC1=O (stereo unspecified)	none | Myeloid diff inactive | GFP autofluor inactive
CN(C)c1ccc(C=Cc2cnccn2)cc1	none (no result: MEP2-GFP yeast, RPL19A TOR yeast, CIT2 TOR yeast, LAP4-GFP MLPCN, AGP1 TOR yeast)
COCCCNCCCCOc1ccccc1-c1ccccc1	none | Myeloid diff inactive | GFP autofluor inactive
Cc1sc(NC(=O)CSc2n[nH]c(N)n2)c(C#N)c1C	Myeloid diff MLP active (no result: MEP2-GFP yeast, RPL19A TOR yeast, CIT2 TOR yeast, LAP4-GFP MLPCN, AGP1 TOR yeast) | Myeloid diff inactive | GFP autofluor 16
